For 22 molecules, binding signal results are on record in paper PMC12136788.

The chains are these.
T1: UNK ZnF1-3 (human, UniProt Q9C0B0 31-174)
T1 sequence: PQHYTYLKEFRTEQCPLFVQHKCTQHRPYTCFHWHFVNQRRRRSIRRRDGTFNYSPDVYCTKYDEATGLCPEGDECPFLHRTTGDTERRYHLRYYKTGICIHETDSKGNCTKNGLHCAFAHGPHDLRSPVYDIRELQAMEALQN

B1: chr7:7679991:7679992:-_ENSG00000106399_ENST00000396682|hu_hu|hu_hu_hu_mus_False|18_48 (ssRNA)
RNA: GGGAGUUCUACAGUCCGACGAUCUGGGAUGAAUCUUUUCCAGCUUCCCCACGAAGCACACGGGCCGGUCGAUAUACUGUGGUAACAUGCCGGCGUUGACGCGCGCUUUGGGGAGCUCCAUCAUGUCCUCCAUGAUUCUGCCGCCAACAGAGGAUUGAGCAUCA
B2: chr1:163117127:163117128:-_ENSG00000143248_ENST00000313961|hu_mus|hu_hu_hu_mus_False|38_78 (ssRNA)
RNA: GGGAGUUCUACAGUCCGACGAUCUGCUACAAAGGAUGUAACUCAACUCACAGGGCAUGAUUUCAUAGCCUGACCAGAUGACUACUUGAUUAGCUCCUGAUAAAACUCAGAGCGCACAAAGCGGGGCAGAGAAUCCUUCUCCAUCAACAGAGGAUUGAGCAUCA
B3: chr16:45382771:45382772:-_ENSMUSG00000022661_ENSMUST00000163230|mus_mus|mus_mus_mus_hu_True|8_48 (ssRNA)
RNA: GGGAGUUCUACAGUCCGACGAUCCUGGGUCAUGUUAUAAGACAAAUGGACAGGGAGGGCAUGCUUCUCAAAAAAUGUGAGCUAUUGACUAAGACUAACAAUAUUUAUCUAGCUAUAAAAAUAAGUUUUAAAUGGACGUUAAGACAACAGAGGAUUGAGCAUCA
B4: chr16:45382771:45382772:-_ENSMUSG00000022661_ENSMUST00000163230|mus_mus|mus_mus_mus_hu_True|8_8 (ssRNA)
RNA: B3 RNA with A87U
B5: chr16:45382771:45382772:-_ENSMUSG00000022661_ENSMUST00000163230|mus_mus|mus_mus_mus_hu_True|8_108 (ssRNA)
RNA: B3 RNA with G27A, C30G, A31U, G33A, A36G, A87U
B6: chr16:45382771:45382772:-_ENSMUSG00000022661_ENSMUST00000163230|mus_mus|mus_mus_mus_hu_True|8_38 (ssRNA)
RNA: B3 RNA with A87U, U105G, A106C
B7: chr14:62207507:62207508:+_ENSG00000100644_ENST00000337138|hu_mus|FALSE|FALSE (ssRNA)
RNA: GGGAGUUCUACAGUCCGACGAUCUGACAACUGAUCAAAGGAACGUAACUGGAAAUCAUCAUCCAUUGGGAUAUAGGGAGCCAGCAUCUCCAAAUCUAAAUCAGUGUCCUGAGUUGAAAAUGGAUUCUUUGCCUCUGUGUCUUCCAACAGAGGAUUGAGCAUCA
B8: chr9:95013113:95013114:-_ENSG00000196305_ENST00000443024|hu_hu|hu_hu_hu_mus_False|28_58 (ssRNA)
RNA: GGGAGUUCUACAGUCCGACGAUCCUCAGUCAGAAAGGGCGUGUAAGGGGCCAUCAGUCUGCACAGAGAAAGCAGGACACUAAACAAUGUCUCCAGAGCCAUGACACAAUCCUCCAUCCCACUCUCACCCUUUAACCUCCUCCUCAACAGAGGAUUGAGCAUCA
B9: chr9:14812383:14812384:-_ENSMUSG00000031934_ENSMUST00000164273|mus_mus|FALSE|FALSE (ssRNA)
RNA: GGGAGUUCUACAGUCCGACGAUCAUAGCUCAAGUAGAUACAUGCCAACAGUAUAACCACAAAUGUCACCAGCCGGCAGCUAAUGUAUUUCAUGAUUAAAUGACUAGAGUUCUUUUUUGUCUUCAAGUACUGCUCCACGAUUGGCAACAGAGGAUUGAGCAUCA
B10: chr5:128448638:128448639:+_ENSG00000066583_ENST00000173527|hu_mus|hu_hu_hu_mus_False|48_58 (ssRNA)
RNA: GGGAGUUCUACAGUCCGACGAUCGGCACUCGCCUUAAUUAGGUUCUGAAUUUCCUUGAACUUCGGGUGGUCUUUGUCAGCUACCAGCUGAAGCAGAACAGCCUCACUAGUGGUCACGAUGAUCCCAGUGCGGGCAAGACGCUCCAACAGAGGAUUGAGCAUCA
B11: chr10:121347744:121347745:-_ENSG00000151923_ENST00000436547|hu_mus|FALSE|FALSE (ssRNA)
RNA: GGGAGUUCUACAGUCCGACGAUCCGAUCUGACUGAAUAACUGAAGAAUAAGGACUUCUGUCACAUCUCUGGAGAGGUUACCUACGUAUAGAGUCCGGGGCUGUCCGUCGUCUUCCAUCAUGGUGGGUGCGACGGAGUGAUCCCCAACAGAGGAUUGAGCAUCA
B12: 89385701_89385821_685_3pUTR_ENSMUSG00000031652_ENSMUST00000034074|mouse|control|control (ssRNA)
RNA: GGGAGUUCUACAGUCCGACGAUCUCUGCGUGGGCUUCAACAAACUGUCUGAAUUCCCGUUUGAUUUCCGACUCUCUCUGAUUACUGGGGAGGUUCUCGUUGCUCUCAAAGAGCUUCACAAACUGCUGAAUGUGACUCCUGGCCCAACAGAGGAUUGAGCAUCA
B13: chr19:16212804:16212805:+_ENSG00000167460_ENST00000300933|hu_mus|hu_hu_hu_mus_False|8_88 (ssRNA)
RNA: GGGAGUUCUACAGUCCGACGAUCAACAAUUCUGGAGUGAAGGAAAGCAUCAAGGAUGAACAGCAUUAAAGCUCAGUCAGAAGGCACAUGGGCAACAAUGAUCACCCCAGCAUUCUCGCUUGGAAUGUGCUUGAGAAAUCUGUUCAACAGAGGAUUGAGCAUCA
B14: chr1:130171486:130171487:+_ENSMUSG00000026353_ENSMUST00000027592|perfect_dup|FALSE|FALSE (ssRNA)
RNA: GGGAGUUCUACAGUCCGACGAUCUGUGGAUGUGGCUCUUGCUGAAGUCUGUGCAGGAGGAGGAUUGCUAAAUAAAAAAUUGCUAAUUAAUCUCCAUAUGGCCAGGAAUGGAUAAAGCACCGUCCCCAGUAAUGUCCAAAUGUCCAACAGAGGAUUGAGCAUCA
B15: chr1:130171486:130171487:+_ENSMUSG00000026353_ENSMUST00000027592|perfect_dup|FALSE|FALSE (ssRNA)
RNA: GGGAGUUCUACAGUCCGACGAUCUGACGAUGUUACUCUCACUGAAGUCUGUGUGGGAGGCGGAUUACUAAACAAGAAAUUGCUAAUUAAUCUCCAGAUGGCAAGGAAUGGAUAAAGCACUGUUCCCAACAAGGUCCAAAUGUCCAACAGAGGAUUGAGCAUCA
B16: chr12:16048344:16048345:+_ENSG00000023734_ENST00000419869|hu_hu|hu_hu_hu_mus_True|8_8 (ssRNA)
RNA: GGGAGUUCUACAGUCCGACGAUCAGAUCGUCCAUAAGUAAUAACCAAAAUCUCUCCUUCAGGAAUAUACUCCAUGCUGCUAACAGACAUAUUAAAAUUCAGAGAUUUCACUUCUGUCAUUGUGGCAUGAUCCCAAAGCCGAACCAACAGAGGAUUGAGCAUCA
B17: chr1:130171486:130171487:+_ENSMUSG00000026353_ENSMUST00000027592|perfect_dup|motif|central (ssRNA)
RNA: B15 RNA with U83G, A84G
B18: chr1:130171486:130171487:+_ENSMUSG00000026353_ENSMUST00000027592|perfect_dup|motif|central (ssRNA)
RNA: B14 RNA with U83G, A84G
B19: chrX:102931482:102931483:-_ENSG00000123562_ENST00000441076|hu_hu|FALSE|FALSE (ssRNA)
RNA: GGGAGUUCUACAGUCCGACGAUCAAUUGCAUCUACAUUUUUCUUGGCAGGGAGUUGAAACAGCUGCUUCUGCCUGGUAACUAAGUCCCAGUCCUCAACAAGCCAUGGUUUUAAUUCUUCAGGAAUCUUCACUUUAACCUCCAUCAACAGAGGAUUGAGCAUCA
B20: chr4:131761308:131761309:-_ENSMUSG00000040025_ENSMUST00000102570|mus_mus|motif|central (ssRNA)
RNA: GGGAGUUCUACAGUCCGACGAUCGCUGACUGUCCAUCAAUCAUGGCUCCACCUAAGGAGCUGGGUGCAUAAGCGUAAUUGCGGCGGUAUCCAGAGCUUUGAGUAGACUGUCCCUGAGAACUGUUAUUUCCCCAUGCUGAGAAGCAACAGAGGAUUGAGCAUCA
B21: chr17:15081082:15081083:+_ENSMUSG00000050088_ENSMUST00000052691|mus_mus|motif|central (ssRNA)
RNA: GGGAGUUCUACAGUCCGACGAUCUGCUCCAGCAUAUUCAAGGGAUCAGAAGAGAAUUUCAAGCACCAGUUUCAAAAUGCGGAUCAAUAUCGUCCAGAGAACUGAUUCCUCCUCUUGGGCUGCCUCUUCUGGAGCGUAAGCCUGCAACAGAGGAUUGAGCAUCA
B22: chr14:14948730:14948731:-_ENSMUSG00000021737_ENSMUST00000022256|mus_mus|FALSE|FALSE (ssRNA)
RNA: GGGAGUUCUACAGUCCGACGAUCAAAAACUGAAUAACGGCAUUCAUAGAGAGAAAACAGAUACUGCCGAACUGCUGGAAGACUGUGCAACACUUCAAGGAUCUCUGCCCCUUUAAUGACCUUUUCCCUGAGGUCCGGCCUUUCCAACAGAGGAUUGAGCAUCA

Substitutions are numbered along the chain they refer to. Whole data set: some 24,000 sequences, median “enrichment r” near 0.99, cut for the highest 2% near 3.7. What follows is part of a selection rich in the highest values, with near analogues and random picks from the rest.

The target of the assay is T1, UNK ZnF1-3. Nature of the assay: nsRBNS (natural sequence RNA bind-n-seq); RBNS binding buffer (assumed for nsRBNS): 25 mM Tris pH 7.5, 150 mM KCl, 3 mM MgCl2, 0.01% Triton X-100, 500 ug/ml BSA, 20 U/ml SUPERase-In, 4 C; UNK is unkempt and MSI1 is Musashi-1; names of the RNAs are library labels; protein concentration not given here; high values mean tight binding.
The molecule B1 showed a binding signal of 0.554 enrichment R.
B2 registered a binding signal of 0.974 enrichment R.
In the case of B3 it was 5.59 enrichment R.
B4: the binding signal is 3.98 enrichment R.
In the case of B5 it was 3.42 enrichment R; in that of B6, 3.88 enrichment R.
In turn, B7 displayed a binding signal of 1.17 enrichment R.
In the case of B8 it was 1.38 enrichment R; in that of B9, 0.953 enrichment R; in that of B10, 0.822 enrichment R.
In the case of B11, the binding signal came to 0.644 enrichment R.
In the case of B12 it was 0.876 enrichment R; in that of B13, 1.57 enrichment R; in that of B14, 4.56 enrichment R.
To B15 belongs 4.56 enrichment R; to B16, 1.38 enrichment R; to B17, 3.3 enrichment R.
In the case of B18 it was 3.3 enrichment R; in that of B19, 1.04 enrichment R.
On to B20, for which the binding signal was determined as 1.17 enrichment R.
For the molecule B21, the binding signal came to 1.62 enrichment R.
In the case of B22 it was 1.41 enrichment R.
